# Assay results as given in PubChem BioAssay AID720647 (Broad Institute, 2013).
# About 1,300 (0.34%) of roughly 380,000 compounds were called active.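 Rule for the calls: active = drop in luminescence signal, shown as inhibition above about 50% in the replicate tests (limit read from the data, passing the limit was not always enough); inconclusive = probably only some replicates passing the limit; inactive = the rest.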 Many of the other results were omitted from the sample, so actives are more common in it than they were.
# Tested on: Drosophila bursicon receptor LGR2 (rickets)
# Assay: LGR2 cAMP reporter signal reduction – cell-based, HEK293, CRE-luciferase reporter, bursicon stimulation, primary screen (AID 720647);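 note: agonist challenge used bursicon conditioned medium at about half maximal strength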
# Settings: bursicon-stimulated, 4 h, at 9.99 µM, active compounds read high
row,SMILES,inhibition
1,COCC(=O)Nc1ccc2c(c1)[C@H]1C[C@@H](CC(=O)NCc3ccccc3F)O[C@H](CO)[C@H]1O2,-12.4% (inactive)
2,N#C[C@@H]1N[C@H](CO)[C@@H]1c1ccc(/C=C/c2ccccc2)cc1,-52.3% (inactive)
3,COc1ccc2c3c([nH]c2c1)[C@@H](CO)N(C)CC31CCN(S(=O)(=O)c2ccc(C)cc2)CC1,0.296% (inactive)
4,COCC(=O)N1[C@H](CNC(=O)c2ccccn2)[C@H](c2ccccc2)[C@@H]1CO,0.589% (inactive)
5,C/C(=N/OC(=O)c1c(-c2c(F)cccc2Cl)noc1C)c1cnccn1,32.3% (inactive)
6,Cc1ccc(N2CCN(c3ccc([N+](=O)[O-])cn3)CC2)c(C)c1,4.63% (inactive)
7,C[C@H](CO)N1C[C@H](C)[C@H](CN(C)C(=O)Nc2ccccc2C(F)(F)F)OCc2cn(nn2)CCCC1=O,3.25% (inactive)
8,COc1cncc(-c2cnc3sc(NCCc4ccccn4)nn23)c1,20.8% (inactive)
9,Cc1cc(=O)cc(C)n1-c1ccc(Cl)c(Cl)c1,5.96% (inactive)
10,COc1cccc(C(NC(C)=O)c2nc(-c3ccccc3OC)cs2)c1 (stereo not given),-5.66% (inactive)
11,COc1cccc(/C=C/c2ccc3ccccc3n2)c1OC(C)=O,84.6% (active)
12,COc1ccc(-c2nc(-c3ccccc3)no2)c(OC)c1,91.2% (active)
13,CCCN1[C@@H]2c3ccc(C4=CCCC4)c(=O)n3C[C@@H]2[C@@H](CO)[C@@H]1C(=O)NCc1ccccn1,-8.46% (inactive)
14,C[C@@H]1CN([C@H](C)CO)C(=O)Cc2cc(NS(C)(=O)=O)ccc2O[C@@H]1CN(C)C(=O)Nc1ccc2c(c1)OCO2,-12.8% (inactive)
15,CC(=O)Nc1cccc(C(=O)OCC(=O)c2ccc3c(c2)OCO3)c1,63.3% (active)
16,Cc1ccnc(N2C(=O)c3ccccc3C2Nc2ccc3c(c2)OCCO3)c1 (stereo not given),66.5% (active)
17,CSc1ncnc2c1ncn2CCCNCc1ccco1,-1.41% (inactive)
18,C[C@H](CO)N1C[C@H](C)[C@H](CN(C)C(=O)Nc2ccc(F)cc2)Oc2ccc(NC(=O)Cc3cn(C)c4ccccc34)cc2CC1=O,10.8% (inactive)
19,N#C[C@@H]1[C@@H](c2ccc(C#Cc3cccc(F)c3)cc2)[C@H](CO)N1C(=O)C1CCOCC1,-34.2% (inactive)
20,Cc1ccc(S(=O)(=O)N(C)C[C@@H]2Oc3ncc(-c4cc5ccccc5o4)cc3C(=O)N([C@H](C)CO)C[C@@H]2C)cc1,4.4% (inactive)
21,Cc1cc(C(=O)COc2ccccc2Cl)c(C)n1C1CC1,-70% (inactive)
22,C[C@H]1CN([C@@H](C)CO)C(=O)CCCn2nncc2CO[C@@H]1CN(C)S(=O)(=O)c1ccccc1C#N,-2.41% (inactive)
23,O=S1(=O)CCC(NC(=S)SCc2ccccc2Br)C1 (stereo not given),69.2% (active)
24,C[C@H](CO)N1C[C@H](C)[C@H](CN(C)Cc2ccccc2)OCCCC[C@H](C)Oc2ccc(NC(=O)Cc3ccccc3)cc2C1=O,24% (inactive)
25,COCC(=O)N1[C@H](C(=O)N2CCN(C)CC2)[C@@H](CO)[C@@H]2Cn3c(ccc(C4=CCCC4)c3=O)[C@@H]21,-13.3% (inactive)
